Compound activity from PubChem BioAssay.
Pf growth 96h: inhibits malaria parasite growth, 96 h | P. falciparum luciferase reporter growth, 96 h | Potency, µM (series often up to 28.7 µM), inactives show at the highest dose activity change, negative = inhibition, hits mostly inhibitors | 320,000 compounds, 6.9% hits | AID 504834; further: on the % scale 0 is the no-effect control and ±100 the full control effect
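Parasite growth measured via integrated firefly luciferase reporter in P. falciparum. Infected erythrocytes at 2% hematocrit, 0.05% parasitemia final were treated 96 hours at 37 C under 5% CO2, and luminescence was read.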
SARS PLpro yeast: SARS-CoV PLP inhibition in yeast; 330,000 compounds, 0.19% hits; S. cerevisiae expressing SARS-CoV PLpro, growth rescue; AID 485353; Potency, µM (doses to about 32.9 µM), inactives show at the top dose activity, positive = growth rescue, hits mostly activators; calls by dose curve; further: 0% is about no effect; nearly all actives have a fitted effect of over 55% in size
Pf growth 48h: inhibits P. falciparum growth in the first generation, 48 h; 310,000 compounds, 5.9% hits; Potency, µM (doses to about 28.7 µM), without a hit: at the top dose activity change, negative = inhibition, actives largely listed as inhibitors; P. falciparum luciferase growth in erythrocytes, 48 h; further: on the % scale 0 is the no-effect control and ±100 the full control effect
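Luciferase-expressing P. falciparum in infected erythrocytes (2% hematocrit, 0.1% parasitemia final) in RPMI 1640/0.5% Albumax were exposed to compound for 48 hours at 37 C, 5% CO2; growth read as luminescence.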
Sm TGR inh: inhibitors of Schistosoma mansoni thioredoxin glutathione reductase | Q962Y6 | purified TGR, DTNB reduction, TNB absorbance 405 nm | Potency, µM (highest dose often 114 µM), for inactives: top-dose activity change, negative = inhibition, usual class: inhibitors | 360,000 compounds, 3% hits; further: on the % scale 0 is the no-effect control and ±100 the full control effect; nearly all actives have a fitted effect of over 60% in size
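TGR 20 nM + NADPH 100 uM (dispensed conc.), cpd preinc 15 min RT; start with NADPH (500 uM addition) then DTNB (15 mM addition). Kinetic TNB absorbance, 405 nm filter. Four-parameter Hill fit across titration.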
Starred values were filed as active, the others as inactive; ? = inconclusive; nt = no result given; [ ] = dose if it differs, or a comment. Rows were chosen to be rich in hits. Some 12% of all compounds tested hit in one or more screens of this group. Unless noted, the call rests on the fitted dose curve; in most records, active means well fitted curve in the direction sought with a large enough effect; inconclusive means small, poorly fitted or top-dose-only effect, or another doubt; inactive means no such curve, though single readings can be large; an effect the other way counts as inactive or inconclusive. Potency means the concentration at half of the fitted maximal effect.

SMILES	Pf growth 96h	SARS PLpro yeast	Pf growth 48h	Sm TGR inh
COc1cccc(CC2(CO)CCCN(Cc3ccc(-c4ccco4)cc3)C2)c1 (configuration not stated)	?	-1%	?	18µM*
CCOC(=O)C1(Cc2cccc(OC)c2)CCCN(Cc2cc(OC)c(O)c(OC)c2)C1 (configuration not stated)	?	10%	16%	?
CC(=O)Nc1ccc(/C=N/NC(N)=S)cc1	-3%	nt	1%	nt
CCCCc1cc(=O)oc2cc(C)cc(OC(C)C(=O)NCC3CCC(C(=O)O)CC3)c12 (configuration not stated)	9.3µM*	-2%	?	-2%
Cc1ccc(OCC(=O)Nc2ccccc2N2CCCC2)c(C)c1	11%[5.75 µM]	-4%	12µM*	4%[57.1 µM]
O=C1CC(c2ccco2)CC(O)=C1C=Nc1cc(Cl)ccc1O (configuration not stated)	?	-10%	9.3µM*	-35%
CCOC(=O)CP(=O)(c1ccccc1)c1ccccc1	1%	-4%	nt	-4%
O=C(NNC(=O)c1ccc(Br)cc1)c1ccncc1	11%	4%	40%	4%
COc1ccc(-c2cc(OC(=O)c3ccc(F)cc3)c3c(C)oc(C)c3c(=O)c2)cc1OC	nt	nt	nt	-35%
O=S(=O)(c1ccc2c(c1)OCCO2)N1CCN(c2nc(-c3cccnc3)nc3ccccc23)CC1	?	0%	?	5%
CC(=O)c1cn(CCOc2ccccc2C)c2ccccc12	0%	0%	3.3µM*	-5%
CCOc1ccccc1NC(=O)N1CCc2cc(S(=O)(=O)N3CCC(C)CC3)ccc21	nt	nt	nt	0%
O=C(O)c1ccccc1/C=N/NC(=O)c1cc(-c2ccco2)nc2ccccc12	21%	-2%	2%	3.2µM*
Cc1ccc(NC(=S)NCc2ccc(Cl)cc2)c(C)c1	?	0%	10µM*	-2%
O=[N+]([O-])/C(C(Cl)=C(Cl)Cl)=C(\Nc1ccc(F)cc1)n1cncn1	53%	-11%	nt	8.9µM*
COc1ccccc1N1C(N)=NC(N)=NC1(C)C	10%	0%	?	4%
Cc1ccccc1CNC(=O)CCS(=O)(=O)c1cc2c3c(c1)CCN3C(=O)CC2	nt	nt	nt	9%
C/C=C(\C)C(=O)Nc1cccc(C2=NOC3(C2)C[C@@H](C(N)=O)N(C(=O)c2ccccc2C(=O)c2ccccc2)C3)c1 (some centres not stated)	?	-1%	?	6%
CC(=O)c1ccc(NC(=O)CSc2nnc(-c3ccco3)o2)cc1	?	0%	42%	-10%
COc1ccc(N(C)S(=O)(=O)c2cccc(C(=O)Nc3ccc(N4CCOCC4)cc3)c2)cc1	?	3%	8.3µM*	-3%
O=C(Nc1ccccc1)C1(c2ccccc2)CC1(Cl)Cl (configuration not stated)	1.7µM*	-22%	3.7µM*	-2%
CCOc1nc2cnccc2n(CC(=O)Nc2ccc(C)c(C)c2)c1=O	?	3%	-6%	1%
COc1ccc(CC2(CO)CCN(S(=O)(=O)c3sccc3C)CC2)cc1	12µM*	-3%	?	-16%
O=C(c1cc2ccccc2cc1O)N1CCCC(C(F)(F)F)C1 (configuration not stated)	?	1%	-4%	28µM*
Cc1ccccc1C(=O)Nc1ccc(N2CCN(C(=O)c3ccco3)CC2)cc1	?	1%	-8%	-5%
SMILES	Pf growth 96h	SARS PLpro yeast	Pf growth 48h	Sm TGR inh
CCc1ccc(N2C(=O)NC(=O)/C(=C\C=C\c3ccco3)C2=O)cc1	-1%	0%	20%	11µM*
CN(CC(=O)Nc1ccc(N2CCOCC2)cc1)C(=O)CCc1cc(C(C)(C)C)c(O)c(C(C)(C)C)c1	9.3µM*	-3%	3.3µM*	-9%
Cc1ccc(S(=O)(=O)N(C)c2ccc(OC(=O)CN3C(=O)NC4(CCCC4)C3=O)cc2)cc1C	11%	11%	-9%	-3%
OCC1CCCCN1CC(O)COC(c1ccc(F)cc1)c1ccc(F)cc1 (configuration not stated)	?	1%	9.3µM*	-3%
CC1(C)C=Cc2cc3ccc(=O)oc3cc2O1	?	-1%	84%	-3%
CSCC[C@H](NC(=O)N1CCn2c1nc1ccccc12)C(=O)NCc1ccc(C)cc1	1%	?	?	-1%
CC(C)c1ccccc1NC(=S)NN(Cc1ccccc1)c1ccccc1	12µM*	-5%	?	1%
Cc1nc2c(C(=O)N3CCOCC3)cnn2c(C)c1Cc1cccc(Cl)c1	7.4µM*	-1%	?	1%
COc1ccc(S(=O)(=O)N[C@@H](Cc2ccccc2)C(=O)N2CC[C@@]3(O)CCCC[C@H]3C2)cc1	nt	-3%	-21%	3%
CCCC(=O)NC(Nc1cc(C(F)(F)F)ccc1Cl)C(Cl)(Cl)Cl (configuration not stated)	?	-7%	12µM*	-10%
CC1(C)CC(=O)C2=C(C1)N(CCN1CCOCC1)C1=C(C(=O)CC(C)(C)C1)C2c1ccc(Cl)c([N+](=O)[O-])c1	-2%	2%	?	11%
Cc1ccc(-n2c(O)c(C=NCc3ccco3)c(=O)[nH]c2=S)cc1C	-10%	0%	?	10µM*
O=c1c2ccc(Cl)cc2nc2n1CC/C2=C\c1cccc(O)c1	?	-2%	13µM*	1%
Cc1sc2ncnc(N3CCC(C(=O)Nc4nc(-c5cccs5)cs4)CC3)c2c1C	10µM*	2%	?	-21%
O=c1oc2ccccc2c(Cl)c1CN1CCCCC1	3%	-1%	-8%	4.5µM*
O=C(Cn1c(=O)cnc2ccccc21)N1CCN(S(=O)(=O)c2ccccc2Br)CC1	-8%	-2%	?	11%
Cc1ccc(S(=O)(=O)N(C)C)cc1NC(=O)C(C)OC(=O)c1cc[n+]([O-])cc1 (configuration not stated)	nt	-3%	nt	nt
COc1ccc(C(CNc2ccc(S(=O)(=O)N3CCCC3)cc2[N+](=O)[O-])N2CCCC2)cc1 (configuration not stated)	10µM*	5%	?	-5%
CC1Cn2c(nnc2-c2ccccc2O)S1 (configuration not stated)	-6%	5%	nt	5%
OC(c1cc(C(F)(F)F)nc2c(C(F)(F)F)cccc12)C1CCCCN1 (configuration not stated)	0.0037µM*	nt	0.0093µM*	3%
COC(=O)CCC(=O)OC1(C)C(=O)C=C2C=C(C3CC3)N(CCN3CCOCC3)C=C2C1=O (configuration not stated)	54%	0%	?	7%
CCCSCCCNC(=O)c1sc2nc(C)cc(C)c2c1-n1cccc1	nt	nt	nt	-10%
COc1cccc(CN2CC(C(=O)NCCC3=CCCCC3)CCC2=O)c1 (configuration not stated)	15%	15%	0%	-1%
O=C(NCCN1CCCC1)C1CC(=O)N(C2CCCCC2)C1 (configuration not stated)	13µM*	-1%	27%	6%
CCOC(=O)C1CCN(c2nc(C)cc(C)c2C#N)CC1	1%	0%	16%	8%
N#CC1(NC(=O)CSc2nnc(Nc3ccccc3F)s2)CCCC1	12µM*	-5%	?	-6%
Cc1cc(C)n(-c2nnc(C)n2/N=C/c2cc(Br)ccc2OCc2ccccc2)n1	7%	-5%	4.7µM*	-11%
